# PubChem BioAssay (NCATS)
# Inconclusive results are not listed. Values without a mark were called inactive. Calls come from the whole dose curve; as a rule, active = well fitted inhibition curve with a large enough effect; inconclusive = small, poorly fitted or top-dose-only effect, or effect the other way; inactive = flat fitted curve, though single readings scatter. Numbered stars: 1 amine (or outer) side, 2 acyl side, 3 side chain; on linkers, the order of the positions; unused ones are H or OH. Bridge positions count the residues as written; N and C are the ends. Square brackets hold non-standard residues; d marks the D form. Peptide text beside a SMILES is read from it. I, II: the chains in the order shown. Actinocin(9to1) = Cc1c2oc3c(C)ccc(C(=O)[*:1])c3nc-2c(C(=O)[*:2])c(N)c1=O; NMeV = CN[C@H](C(=O)O)C(C)C; Sar = CNCC(=O)O
# Target: ATP-dependent 6-phosphofructokinase (Trypanosoma brucei brucei) (UniProt O15648)
# Sequence (O15648 whole entry, looked up): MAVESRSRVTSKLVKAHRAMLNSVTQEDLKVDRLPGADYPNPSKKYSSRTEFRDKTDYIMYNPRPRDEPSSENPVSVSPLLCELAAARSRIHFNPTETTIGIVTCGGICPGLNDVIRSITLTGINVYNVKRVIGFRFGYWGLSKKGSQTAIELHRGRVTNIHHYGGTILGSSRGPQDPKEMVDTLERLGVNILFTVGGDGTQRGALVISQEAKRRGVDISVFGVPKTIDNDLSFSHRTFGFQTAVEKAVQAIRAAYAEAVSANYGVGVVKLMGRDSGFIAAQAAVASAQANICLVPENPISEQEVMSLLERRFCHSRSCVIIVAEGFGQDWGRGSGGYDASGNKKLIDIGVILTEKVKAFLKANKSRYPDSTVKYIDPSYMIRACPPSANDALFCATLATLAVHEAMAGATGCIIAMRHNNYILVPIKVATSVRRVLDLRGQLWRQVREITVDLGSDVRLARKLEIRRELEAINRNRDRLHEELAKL
# Assay: qHTS Assay to Find Inhibitors of T. brucei phosphofructokinase: hit validation (AID 492961)
# Settings: T. brucei PFK, ADP-Glo luminescence; series mostly up to 51.4 µM; activity change, negative = inhibition: at the top concentration
# In short: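 Luminescence from ADP-Glo reports ADP generated as T. brucei PFK (1.25 nM) phosphorylates 0.5 mM fructose-6-phosphate using 0.1 mM ATP. Reactions ran 45 min at room temperature, pH 8.0.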
# % is set by controls: 0 for no effect and ±100 for the full control effect.
row,Structure (SMILES),"activity change, negative = inhibition"
1,C#CCOC(C(=O)OCCN(C)C)(c1ccccc1)c1ccccc1,4.65%
2,CCN(CC)CCOC(=O)C(O)(c1ccccc1)c1ccccc1,4.3%
3,CC(=O)Nc1cc([As](=O)(O)O)ccc1O,-13.1%
4,COc1ccc(C(=O)c2c(C)n(CCN3CCOCC3)c3ccccc23)cc1,-7.6%
5,O=C(NC(O)C(Cl)(Cl)Cl)NC(O)C(Cl)(Cl)Cl (stereo unspecified),2.25%
6,CCC(C(N)=O)N1CCCC1=O (stereo unspecified),9.05%
7,NP(N)(=O)NC(=O)c1ccc(F)cc1,1%
8,CC(C)CC(N(C)C)C1(c2ccc(Cl)cc2)CCC1 (stereo unspecified),6.03%
9,"Cc1c2oc3c(C)ccc(C(=O)N[C@@H]4C(=O)N[C@H](C(C)C)C(=O)N5CCC[C@H]5C(=O)N(C)CC(=O)N(C)[C@@H](C(C)C)C(=O)O[C@@H]4C)c3nc-2c(C(=O)N[C@@H]2C(=O)N[C@H](C(C)C)C(=O)N3CCC[C@H]3C(=O)N(C)CC(=O)N(C)[C@@H](C(C)C)C(=O)O[C@@H]2C)c(N)c1=O (I: T[dV]P[Sar][NMeV] / II: T[dV]P[Sar][NMeV]; ester I:1-I:C, II:1-II:C; linker I:N-II:N via Actinocin(9to1))",4.11%
10,CCN(C(C)=O)c1cccc(-c2ccnc3c(C#N)cnn23)c1,-3.62%
11,Cn1c(CCCC(=O)O)nc2cc(N(CCCl)CCCl)ccc21,21.1%
12,CC(C)(C)NCC(O)c1cc(Cl)c(N)c(Cl)c1 (stereo unspecified),14.1%
13,Oc1cccc2cccnc12,-1.44%
14,Oc1ccccc1-c1ccccc1,-0.492%
15,CCCC1CCCCN1 (stereo unspecified),0%
16,CC1NCCOC1c1ccccc1 (stereo unspecified),4.73%

row,Structure (SMILES),"activity change, negative = inhibition"
1,OCCOc1ccccc1,-1.99%
2,Oc1cc(Cl)ccc1Oc1ccc(Cl)cc1Cl,2.84%
3,CC(C)=CC1C(C(=O)OCc2cccc(Oc3ccccc3)c2)C1(C)C (stereo unspecified),5.22%
4,CCOP(=S)(OCC)Oc1cc(C)nc(C(C)C)n1,-4.38%
5,CCN(CC)CCN1C(=O)CN=C(c2ccccc2F)c2cc(Cl)ccc21,7.22%
6,O=P1(NCCCl)OCCCN1CCCl (stereo unspecified),6.77% [at 24.3 µM]
7,NCCc1cc(O)c(O)cc1O,-17.6%
8,CN1CCN(C(=O)O[C@H]2c3nccnc3C(=O)N2c2ccc(Cl)cn2)CC1,-4.46%
9,CN(C)CCc1ccc(O)cc1,0%
10,FC(F)(F)c1cccc(C2=CCN(CCc3ccc4ccccc4c3)CC2)c1,-0.681%
11,c1ccc2c(c1)Nc1ccccc1S2,-6.14%
12,CC(C)(N)Cc1ccc(Cl)cc1,-8.96%
13,Cc1ccc(-c2nc3ccc(C)cn3c2CC(=O)N(C)C)cc1,-3.7%
14,CCC(COC(=O)c1cc(OC)c(OC)c(OC)c1)(c1ccccc1)N(C)C (stereo unspecified),-0.263%
15,CC[N+]1(C)CCCC(OC(=O)C(O)(c2ccccc2)c2ccccc2)C1 (stereo unspecified),-0.842%
